This is part of a sample that, as a whole, favours compounds with a hit. Of some 83,000 tested, about 20% had one in any assay.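 Assay: single dose, 48 h. Readout: percent growth (0 = no net growth; negative = cell death). Active: <10.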 Active and inactive are the calls of the source.
Test system: HOP-62 NSCLC
Assay: NCI-60 one-dose screen, 48 h (100 = growth as untreated, 0 = no growth, -100 = all killed)
Settings: 10 µM unless noted

SMILES	growth
O=C(O)C1CN(c2cccc(Cl)c2)N(c2cccc(Cl)c2)C1=O (stereo not given)	88% (inactive)
COc1ccc2c(c1)c(-c1ccc(-c3cn(C)c4ccc(OC)cc34)[nH]1)cn2C	83.3% (inactive)
CCN1CCN(CC(=O)Nc2nc3ccc(NCc4ccc(Br)cc4)cc3s2)CC1	64.8% (inactive)
CC(C)c1ccc(-n2c(=S)[nH]c3sc4c(c3c2=O)CCC(=O)C4)cc1	33.9% (inactive)
Cc1nc2sc(C(=O)Nc3cccc(Cl)c3)c(N)c2cc1C(O)c1ccccc1 (stereo not given)	45.3% (inactive)
Cc1cscc(C)c1=S	99.6% (inactive)
COc1ccc(C2=NN(C(=O)c3cc(OC)c(OC)c(OC)c3)C(c3ccc(N(C)C)cc3)C2)cc1 (stereo not given)	54.5% (inactive)
CN(C)c1ccc(/C=C2/C=C(c3ccccc3)OC2=O)cc1	96.3% (inactive)
CN1CCN(c2ccc3c(c2)nc(NNC(=O)c2cnccn2)c2cccn23)CC1	25.1% (inactive)
CN(CCC#N)c1ccc(/C=C2\NC(=O)NC2=O)cc1	99.3% (inactive)
COc1ccc(C(c2cc(OC)c(OC)c(OC)c2)N2CCCC2)cc1 (stereo not given)	79.5% (inactive)
O=C(/C=C/c1ccc(Br)cc1)c1ccc(-n2cc(CN3CCN(c4cc5c(cc4F)c(=O)c(C(=O)O)cn5C4CC4)CC3)nn2)cc1	87.4% (inactive)
CCOC(=O)n1cc(-c2nonc2-c2cn(C)c3ccccc23)c2ccccc21	34.5% (inactive)
CCOC(=O)c1n[nH]n2c1nc(=O)c1cnn(C)c12	103% (inactive)
C#CC#CC#CC#CC#CC#CC#CC#CCC1OCC(COC(=O)O[C@@H](C(=O)O[C@H]2C[C@@]3(O)[C@@H](OC(=O)c4ccccc4)[C@@H]4[C@]5(OC(C)=O)CO[C@@H]5C[C@H](O)[C@@]4(C)C(=O)[C@H](OC(C)=O)C(=C2C)C3(C)C)[C@@H](NC(=O)c2ccccc2)c2ccccc2)O1 (stereo not given in full)	30.4% (inactive)

Reference: PubChem BioAssay (NCI)
